Where a name gives a salt, the structure may show the parent alone.

The test deals with Saccharomyces cerevisiae. Nature of the test: fraction of cells in G1 phase (DNA content, flow cytometry); higher = more cells with unreplicated DNA (G1 delay). The conditions noted are these: temperature: 30 C; YPD; JTY2953 pdr5 snq2 (sensitized); drug added to: cultures diluted from stationary phase; 6-7 h. The procedure, abridged:
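Library drugs were added to S. cerevisiae in YPD at 30°C, with fixation after 6–7 h for sensitized JTY2953 diluted 1∶200 from overnight and given a final 20 µg/ml, 6 h for dividing JTY2953, and 4.33 h for BY4741. Ethanol-fixed cells stained with SYTOX Green were read by flow cytometry, 10,000 events each. The G1 fraction is the ratio of the Dean-Jett-Fox G1 peak area to the G1 plus G2/M areas.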
Background: A flow cytometer gives signals particle by particle.

For the compound `C[C@@H](O)[C@H]1C(=O)N2C(C(=O)O)=C(S[C@@H]3CN[C@H](C(=O)N(C)C)C3)[C@H](C)[C@H]12` [Meropenem] (52.1553 µM), the “fraction of cells in G1 phase” value was 0.495. With `CC(C)[C@H](N)C(=O)OCCOCn1cnc2c(=O)nc(N)[nH]c21` [Valaciclovir] (61.6633 µM) the figure was 0.465. In the case of `O=C(O)CCCc1ccccc1` [Sodium phenylbutyrate] (107.418 µM) it was 0.491; in that of `CC(C)NCC(O)COc1ccc(CCOCC2CC2)cc1` (stereo not drawn) [Betaxolol HCl] (65.054 µM), 0.525; in that of `CC(C)NCC(O)c1ccc(O)c(O)c1` (racemic) [Isoproterenol HCl (rac)] (94.6687 µM), 0.447.

In the case of `C[C@H]1O[C@@H](n2cc(F)c(=O)[nH]c2=O)[C@H](O)[C@@H]1O` [Doxifluridine] (81.2358 µM), the “fraction of cells in G1 phase” value was found to be 0.479. With `CCCCC[C@H](O)/C=C/[C@H]1[C@H](O)CC(=O)[C@@H]1C/C=C\CCCC(=O)O` [Dinoprostone] (56.7416 µM) the figure was 0.487; with `C#C[C@]1(O)CC[C@H]2[C@@H]3[C@H](C)CC4=C(CCC(=O)C4)[C@H]3CC[C@@]21C` [Tibolone] (64.009 µM), 0.56; with `CC(=O)S[C@@H]1CC2=CC(=O)CC[C@]2(C)[C@H]2CC[C@@]3(C)[C@@H](CC[C@@]34CCC(=O)O4)[C@H]12` [Spironolactone] (48.0095 µM), 0.531. With `C=CCc1ccccc1OCC(O)CNC(C)C` (stereo not drawn) [Alprenolol HCl] (80.2066 µM) the figure was 0.52. In the case of `Cc1ccc(S(=O)(=O)NC(=O)NN2CCCCCC2)cc1` [Tolazamide] (64.2249 µM) it was 0.516. Take `CC(C)(O)c1ccccc1CC[C@@H](SCC1(CC(=O)O)CC1)c1cccc(/C=C/c2ccc3ccc(Cl)cc3n2)c1` [Montelukast] (34.1181 µM): the “fraction of cells in G1 phase” value came out at 0.532. With `COc1ccc(CN(CCN(C)C)c2ccccn2)cc1` [Mepyramine maleate] (70.079 µM) the figure was 0.495; with `Cn1c(=O)c2[nH]cnc2n(C)c1=O` [Aminophylline] (111.008 µM), 0.49; with `OCCN(CCO)c1nc(N2CCCCC2)c2nc(N(CCO)CCO)nc(N3CCCCC3)c2n1` [Dipyridamole] (39.6324 µM), 0.535. With `NC[C@@H]1O[C@H](O[C@H]2[C@@H](O)[C@H](O[C@@H]3[C@@H](O)[C@H](N)C[C@H](N)[C@H]3O[C@H]3O[C@H](CN)[C@@H](O)[C@H](O)[C@H]3N)O[C@@H]2CO)[C@H](N)[C@@H](O)[C@@H]1O` [Neomycin sulfate] (32.5386 µM) the figure was 0.495; with `CN(C)CC/C=C1/c2ccccc2COc2ccc(CC(=O)O)cc21` [Olopatadine] (59.2729 µM), 0.431; with `CCC1=C(C)CN(C(=O)NCCc2ccc(S(=O)(=O)NC(=O)N[C@H]3CC[C@H](C)CC3)cc2)C1=O` [Glimepiride] (40.7642 µM), 0.481. Regarding `CCCc1nn(C)c2c(=O)[nH]c(-c3cc(S(=O)(=O)N4CCN(C)CC4)ccc3OCC)nc12` [Sildenafil] (42.142 µM), the “fraction of cells in G1 phase” value came out at 0.503. In the case of `CCOC(=O)[C@H](CCc1ccccc1)N[C@@H](C)C(=O)N1Cc2ccccc2C[C@H]1C(=O)O` [Quinapril HCl] (45.6071 µM) it was 0.482. In the case of `CC(C(=O)O)c1cccc(C(=O)c2ccccc2)c1` (stereo not drawn) [Ketoprofen+D153] (78.6509 µM) it was 0.495. `O=C(O)COC(=O)Cc1ccccc1Nc1c(Cl)cccc1Cl` [Aceclofenac] (56.4665 µM): the “fraction of cells in G1 phase” value stood at 0.489. In the case of `C#C[C@]1(O)CC[C@H]2[C@@H]3CCC4=CC(=O)CC[C@@H]4[C@H]3CC[C@@]21C` [Norethindrone] (67.0176 µM) it was 0.552.

`CC(=O)[C@@]1(O)CC[C@H]2[C@@H]3CCC4=CC(=O)CC[C@]4(C)[C@H]3CC[C@@]21C` [17- hydroxyprogesterone] (60.5196 µM): the “fraction of cells in G1 phase” value amounted to 0.515. As to `O=C1NC(=O)C(c2ccccc2)(c2ccccc2)N1` [Phenytoin] (79.2785 µM), the “fraction of cells in G1 phase” value came to 0.535. For `Nc1nc2ccc(OC(F)(F)F)cc2s1` [Riluzole HCl] (85.3967 µM), the “fraction of cells in G1 phase” value was 0.551. In the case of `C[C@]12C=CC(=O)C=C1CC[C@@H]1[C@@H]2[C@@H](O)C[C@@]2(C)[C@H]1CC[C@]2(O)C(=O)CO` [Prednisolone] (55.4855 µM) it was 0.466; in that of `Cc1nc2c([nH]1)c(=O)n(C)c(=O)n2Cc1ccco1` [Furafylline] (76.8479 µM), 0.463.
